Assay results taken from PubChem BioAssay.
Values joined by “and” are separate entries in the source; they are usually repeats but may differ in a detail not shown here. Equal entries are not always repeated. Results filed as inconclusive are left out. Active and inactive are the calls of the source. Unless noted, how the calls were made is not given here.

How the values were obtained:
[1] = EMT-state selective cytotoxicity in co-culture – imaging, PC-3E GFP, TEM4-18 mCherry, primary screen (AID 1345086;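 active means compounds killing one labelled cell type while sparing the other, by normalised counts and ratio limits, not self-fluorescent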;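 on all read-outs here: cells exposed to compound for 72 h before imaging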;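 on red/green cell ratio (normalised): normalised mesenchymal count divided by normalised epithelial count so high means epithelial killing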); conditions: PC-3E GFP / TEM4-18 mCherry co-culture, imaging cell counts, at 1 µM; for red/green cell ratio (normalised): actives lie on both sides, counts scaled to control wells, 1 = unselective
[2] = viability loss in pontine glioma line – cell-based, SU-DIPG-XXV, MIPE5.0, CellTiter-Glo, qHTS, dose response (AID 1347065; cut-off not given, nearly all actives have AC50 up to about 26 µM;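 further: cells exposed to compound for 48 hours before ATP readout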); conditions: CellTiter-Glo ATP luminescence
[3] = JHH-DIPG-1 glioma cell viability, MIPE5.0 library, CellTiter-Glo luminescence, qHTS (AID 1347067; cut-off not given, nearly all actives have AC50 up to about 26 µM;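 further: cells exposed to compound for 48 hours before readout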); conditions: JHH-DIPG-1 glioma viability, CellTiter-Glo ATP luminescence
[4] = target: NAD(+) hydrolase SARM1 (Homo sapiens) (UniProt Q6SZW1); test: blocking NAD cleavage by SARM1 SAM-TIR – cell lysate, NAD-Glo luminescence (AID 1508614;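 active means compound whose remaining NAD level is above about 45 nM, limit read from the data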); conditions: SAM-TIR HEK293T lysate NADase, at 1 µM, stronger effect = higher value
NAD(+) hydrolase SARM1 (Homo sapiens), sequence (Q6SZW1 whole entry, looked up): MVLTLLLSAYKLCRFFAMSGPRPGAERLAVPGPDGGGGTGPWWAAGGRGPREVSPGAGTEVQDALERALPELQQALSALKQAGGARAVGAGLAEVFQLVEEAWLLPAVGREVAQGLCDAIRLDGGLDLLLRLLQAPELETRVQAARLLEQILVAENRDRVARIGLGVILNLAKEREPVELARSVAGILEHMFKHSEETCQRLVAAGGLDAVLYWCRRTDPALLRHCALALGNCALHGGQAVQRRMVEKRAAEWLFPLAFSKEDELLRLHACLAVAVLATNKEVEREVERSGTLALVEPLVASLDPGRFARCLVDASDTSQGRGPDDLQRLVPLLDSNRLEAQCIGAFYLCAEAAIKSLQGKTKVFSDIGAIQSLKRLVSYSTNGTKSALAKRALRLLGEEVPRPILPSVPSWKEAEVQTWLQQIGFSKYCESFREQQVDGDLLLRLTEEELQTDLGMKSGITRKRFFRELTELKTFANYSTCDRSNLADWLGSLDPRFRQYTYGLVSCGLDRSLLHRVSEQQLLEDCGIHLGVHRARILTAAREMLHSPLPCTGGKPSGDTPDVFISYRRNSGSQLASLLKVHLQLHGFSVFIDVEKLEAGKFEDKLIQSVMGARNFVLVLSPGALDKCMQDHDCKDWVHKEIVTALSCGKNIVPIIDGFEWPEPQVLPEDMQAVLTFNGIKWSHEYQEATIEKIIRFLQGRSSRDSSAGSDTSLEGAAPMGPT

[5] = P. berghei load reduction in hepatocytes – cell-based, HepG2, luciferase luminescence, HepG2 viability, primary screen (AID 624349; in the data active means parasite load remaining mostly below about 12%, no sharp cut-off; inactive means mostly above about 10%;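 further: 100% = mean of DMSO negative control wells on the same plate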); conditions: P. berghei liver stage in HepG2, luciferase luminescence, concentration not given here; parasite load remaining: stronger effect = lower value; viability: measured here: HepG2 viability without parasites
[6] = viability loss in pontine glioma line – cell-based, SU-DIPG-XVII, MIPE5.0, CellTiter-Glo, qHTS, dose response (AID 1347060; cut-off not given, nearly all actives have AC50 up to about 26 µM); conditions: CellTiter-Glo ATP luminescence
[7] = viability loss in pontine glioma line – cell-based, SU-DIPG-XIII, MIPE4.0, CellTiter-Glo, qHTS, dose response (AID 1347061; cut-off not given, nearly all actives have AC50 up to about 37 µM;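 further: cells exposed to compound for 48 hours before readout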); conditions: CellTiter-Glo ATP luminescence
[8] = viability loss in pontine glioma line – cell-based, JHH-DIPG-1, MIPE4.0, CellTiter-Glo, qHTS, dose response (AID 1347062; cut-off not given, nearly all actives have AC50 up to about 27 µM); conditions: JHH-DIPG-1 viability, CellTiter-Glo ATP luminescence
[9] = viability loss in pontine glioma line – cell-based, SU-DIPG-IV, MIPE4.0, CellTiter-Glo, qHTS, dose response (AID 1347063; cut-off not given, nearly all actives have AC50 up to about 30 µM;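 further: compound exposure lasted 48 hours before the viability readout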); conditions: CellTiter-Glo ATP luminescence
[10] = viability loss in pontine glioma line – cell-based, SU-DIPG-XIII, MIPE5.0, CellTiter-Glo, qHTS, dose response (AID 1347064; cut-off not given, nearly all actives have AC50 up to about 23 µM); conditions: CellTiter-Glo ATP luminescence
[11] = growth inhibition of DIPG cells – cell-based, MIPE4.0 library, CellTiter-Glo luminescence, qHTS (AID 1347066; cut-off not given, nearly all actives have AC50 up to about 30 µM;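 further: cells exposed to compound for 48 hours before readout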); conditions: SU-DIPG-VI viability, CellTiter-Glo ATP luminescence
[12] = growth inhibition of DIPG cells – cell-based, MIPE5.0 library, qHTS (AID 1347068; cut-off not given, nearly all actives have IC50 up to about 30 µM); conditions: SU-DIPG-XXV viability
[13] = viability loss with induced miR-34 in A549 – imaging, A549 dox-inducible miR-34, nuclei and caspase counts, primary screen (AID 1347080;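 active means compounds whose cell count with miR-34 switched on is under 0.7 times the count with it off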); conditions: A549 miR-34 inducible, Hoechst nuclei count, 48 h
[14] = MELAS cybrid and Rieske KO viability enhancers – cell-based, MELAS cybrids, Rieske KO mouse fibroblasts, CellTiter-Glo, primary screen (AID 1508586;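 active means mean z-score across replicates of 1.96 or higher in either the MELAS or the Rieske mutant cell line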;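 further: z relative to plate mean and SD of compound and empty wells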); conditions: low glucose
[15] = target: Mitogen-activated protein kinase 7 (Homo sapiens) (UniProt Q13164); test: Gal4-ERK5 driven luciferase induction – cell-based, HTS, primary screen (AID 1508626;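 active means luciferase signal above three times the same-plate solvent-only control wells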;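 further: luciferase driven by Gal4-ERK5 fusion binding five Gal4 sites before minimal TATA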); conditions: HeLa Gal4-ERK5 transactivation, 18 h, at 5 µM, stronger effect = higher value
Mitogen-activated protein kinase 7 (Homo sapiens), sequence (Q13164 whole entry, looked up, the tested form may be a part): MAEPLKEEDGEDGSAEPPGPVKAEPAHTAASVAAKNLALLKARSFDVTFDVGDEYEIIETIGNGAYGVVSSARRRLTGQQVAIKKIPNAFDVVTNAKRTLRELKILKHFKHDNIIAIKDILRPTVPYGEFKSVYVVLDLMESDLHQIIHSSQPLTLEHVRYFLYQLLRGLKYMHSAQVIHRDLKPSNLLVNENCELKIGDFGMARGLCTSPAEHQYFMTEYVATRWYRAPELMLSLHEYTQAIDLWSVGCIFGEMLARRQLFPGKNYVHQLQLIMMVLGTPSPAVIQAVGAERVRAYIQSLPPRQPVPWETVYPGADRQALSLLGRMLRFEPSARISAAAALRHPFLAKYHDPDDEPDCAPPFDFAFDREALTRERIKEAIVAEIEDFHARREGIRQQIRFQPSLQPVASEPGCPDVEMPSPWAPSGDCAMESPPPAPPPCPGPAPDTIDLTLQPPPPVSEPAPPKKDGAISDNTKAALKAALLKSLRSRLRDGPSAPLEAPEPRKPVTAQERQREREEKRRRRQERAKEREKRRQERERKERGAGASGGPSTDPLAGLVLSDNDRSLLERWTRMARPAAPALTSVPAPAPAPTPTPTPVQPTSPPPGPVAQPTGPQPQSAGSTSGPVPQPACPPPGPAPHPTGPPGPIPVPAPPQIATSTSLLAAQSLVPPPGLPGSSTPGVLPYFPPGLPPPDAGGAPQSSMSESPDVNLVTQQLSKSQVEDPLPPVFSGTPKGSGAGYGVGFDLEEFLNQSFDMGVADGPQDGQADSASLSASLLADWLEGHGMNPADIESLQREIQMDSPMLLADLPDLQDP

[16] = galactose survival enhancers in mitochondrial complex I cybrids – cell-based, galactose medium, ATP luminescence, primary screen (AID 1645843;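 active means z-score of at least 1.8 in each of two replicates, scored against plate mean and spread of sample wells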;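 further: positive z means more ATP and so rescue of galactose-driven cybrid death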); conditions: complex I mutant cybrid cells, 72 h, stronger effect = higher value
[17] = compounds altering circadian rhythm period length – cell-based, LOPAC library, luminescence reporter (AID 2774); conditions: circadian reporter cells, at 7 µM, actives lie on both sides;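 further: values are relative to mean of DMSO wells on each plate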
[18] = test system: Hepatitis C virus NS3 helicase; test: blockers of NS3h binding to ssDNA – biochemical, fluorescence polarization, LOPAC1280 library, primary screen (AID 687035; in the data active means inhibition above about 37%); conditions: Purified HCV NS3 helicase, Cy5-dT15 ssDNA binding fluorescence polarization; stronger effect = higher value; concentration not given here
[19] = compounds altering Cy5-DNA-NS3h complex signal – biochemical, LOPAC1280, artefact control for HCV NS3 helicase inhibitor project (AID 687037); conditions: Cy5-DNA-NS3h complex fluorescence interference counterscreen
[20] = test system: Aerobactin synthetase IucA (Klebsiella pneumoniae); test: inhibition of K. pneumoniae IucA enzyme – biochemical, Tocris library, absorbance (AID 1345561); conditions: purified IucA enzyme assay, absorbance (OD) read-out; stronger effect = lower value;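 tested at 8 µM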;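 further: 100% = enzyme without compound and 0% = no enzyme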
[21] = chitosan synthesis blockers in C. neoformans – flow cytometry, Cibacron Brilliant Red staining (AID 1347148); conditions: Cryptococcus neoformans chitosan, stronger effect = lower value; at 10 µM unless noted;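 further: compound exposure lasted three days at 37 degrees C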
[22] = blockers of cellular phospholipid synthesis – cell-based, LOPAC library, screen 4, primary screen (AID 1347384); conditions: animal cells, phospholipid biosynthesis inhibition screen; at 10 µM
[23] = measured here: epithelial PC-3E GFP cell survival
[24] = measured here: mesenchymal TEM4-18 mCherry cell survival
[25] = stronger effect = lower value, cell number ratio, induced over uninduced
[26] = measured here: relative caspase fold change +Dox/-Dox
[27] = measured here: total cells with miR-34 induction, stronger effect = lower value
[28] = measured here: total cells without miR-34 induction
[29] = MELAS cybrid survival, CellTiter-Glo 48 h, stronger effect = higher value
[30] = Rieske KO mouse fibroblast survival, CellTiter-Glo 72 h

SMILES: Clc1ccc(CCC(Cn2ccnc2)Sc2c(Cl)cccc2Cl)cc1 (stereo not given)
- red/green cell ratio (normalised) [1]: 0.84 (inactive)
- normalised cell number [1, 23]: 1.26
- normalised cell number [1, 24]: 1.06
- outcome [2]: inactive
- outcome [3]: inactive
- remaining NAD [4]: 10 nM (inactive)

SMILES: CC(C)(CO)[C@@H](O)C(=O)NCCC(=O)O
- parasite load remaining [5]: 90.7% (inactive) and 34.6% (inactive)
- viability [5]: 107% and 75%
- red/green cell ratio (normalised) [1]: 1.39 (inactive)
- normalised cell number [1, 23]: 0.63
- normalised cell number [1, 24]: 0.88
- outcome [6]: inactive
- outcome [7]: inactive
- outcome [8]: inactive
- outcome [9]: inactive
- outcome [10]: inactive
- outcome [11]: inactive
- outcome [3]: inactive
- outcome [12]: inactive
- fold change [13, 25]: 0.92 (inactive) and 0.869 (inactive) and 0.91 (inactive)
- fold change [13, 26]: 0.716 and 3.95 and 1.15
- cell count [13, 27]: 9860 and 12000 and 9850
- cell count [13, 28]: 10700 and 13800 and 10800
- z-score [14, 29]: -0.406 (inactive) and -0.744 (inactive)
- z-score [14, 30]: 0.568 and -1.28
- remaining NAD [4]: 10 nM (inactive)
- luciferase signal [15]: 68 AU (inactive)
- z-score [16]: -0.065 (inactive)

SMILES: CC(C)NC[C@H](O)COc1cccc2ccccc12
- period change [17]: 0.145 h (inactive)
- parasite load remaining [5]: 76% (inactive) and 69.1% (inactive) and 147% (inactive)
- viability [5]: 78.7% and 93.4% and 161%
- inhibition [18]: -3% (inactive)
- fluorescence ratio (interference) [19]: 1 (inactive)
- red/green cell ratio (normalised) [1]: 1.36 (inactive)
- normalised cell number [1, 23]: 1
- normalised cell number [1, 24]: 1.37
- remaining activity [20]: 97% (inactive)
- fold fluorescence [21]: 1.64 [at 192.8 µM] (inactive)
- outcome [22]: inactive
- z-score [14, 29]: -0.245 (inactive)
- z-score [14, 30]: -0.593
- z-score [16]: -0.055 (inactive) and 0.085 (inactive) and -0.035 (inactive)

SMILES: CC1CC2C3CCC4=CC(=O)C=C[C@]4(C)[C@@]3(F)[C@@H](O)C[C@]2(C)[C@@]1(O)C(=O)CO (stereo not given in full)
- period change [17]: -0.45 h (inactive)
- parasite load remaining [5]: 123% (inactive)
- viability [5]: 71.5%
- inhibition [18]: -1% (inactive)
- fluorescence ratio (interference) [19]: 1 (inactive)
- red/green cell ratio (normalised) [1]: 1.04 (inactive)
- normalised cell number [1, 23]: 1.32
- normalised cell number [1, 24]: 1.37
- outcome [7]: inactive
- outcome [8]: inactive
- outcome [9]: inactive
- outcome [11]: inactive
- fold change [13, 25]: 0.94 (inactive)
- fold change [13, 26]: 1.79
- cell count [13, 27]: 7510
- cell count [13, 28]: 7990
- outcome [22]: inactive
- z-score [16]: 1.44 (inactive)
